# This is a sample that favours compounds with a hit; in the whole collection about 11% have one here.
# Pf growth 48h = inhibits P. falciparum growth in the first generation, 48 h; P. falciparum luciferase growth in erythrocytes, 48 h; Potency, µM (doses to about 28.7 µM), most hits filed as inhibitors; 5.9% of 310,000 active; AID 504832
#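 Luciferase-expressing parasites in RBCs, 2% Hct / 0.1% parasitemia final; RPMI 1640 + 0.5% Albumax; 37 C, 5% CO2, one generation; luminescence read-out, lower signal = inhibition.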
# NS1 function inh = inhibitors of influenza NS1 protein function; 0.4% of 270,000 active; Potency, µM (series often up to 46.1 µM); AID 2326; calls by dose curve; note: actives are rising curves; nearly all actives have a fitted effect of over 50% in size
#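 S. cerevisiae expressing influenza A NS1, grown in glucose, washed, then diluted 1:100 into pH 6.0 -URA galactose medium with 23 nl compound. Growth recovery read as OD600; NS1-free strain serves as control.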
# HCV inh = inhibitors of hepatitis C virus infection; Huh7.5.1 HCVcc-Cre infection, luciferase reporter, 44 h; Potency, µM (highest dose often 41.8 µM), hits mostly inhibitors; 3.4% of 340,000 active; AID 651820
#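 Luciferase read-out (15 sec integration) after a 15 min room-temperature substrate step quantifies HCVcc-Cre infection. Cells, 1,000 per well, had compound added 4 h post-plating, then virus at ~0.5 moi, and were cultured 44 h.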
# VACV Venus inh = vaccinia inhibition (Venus reporter); 0.46% of 330,000 active; Potency, µM (titrated, usually from 36.5 µM), usual class: inhibitors; Vaccinia virus Venus reporter expression, fluorescence; calls by dose curve; tested in A549 cells; note: nearly all actives have a fitted effect of over 30% in size
# Pf growth 96h = P. falciparum growth inhibition at 96 hours; P. falciparum luciferase reporter growth, 96 h; Potency, µM (doses to about 28.7 µM), most hits filed as inhibitors; 6.9% of 320,000 active
#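 Plates of compound plus infected erythrocytes (2% hematocrit, 0.05% parasitemia final) incubate 96 hours, 37 C, 5% CO2. Detection reagent added; reduced luminescence from the parasites' luciferase reporter flags inhibition.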
# VACV mCherry inh = vaccinia inhibition (mCherry reporter); Vaccinia virus mCherry reporter infection, fluorescence; Potency, µM (doses to about 36.5 µM), usual class: inhibitors; 0.63% of 310,000 active; calls by dose curve; tested in A549 cells; note: nearly all actives have a fitted effect of over 35% in size
# Hits are given with their value; n = inactive; u = inconclusive; x = no result given; [ ] = dose if it differs, or a comment. Unless noted, calls come from the whole dose curve; as a rule, active = well fitted inhibition curve with a large enough effect; inconclusive = small, poorly fitted or top-dose-only effect, or another doubt; inactive = no such curve, though single readings can be large or run the other way.
SMILES,Pf growth 48h,NS1 function inh,HCV inh,VACV Venus inh,Pf growth 96h,VACV mCherry inh
Cn1ncc2c(NCc3cccc(Cl)c3)ncnc21,x,x,x,n,x,n
Cc1cccc(CN2CCN(Cc3cccc(-n4cccn4)c3)CC2CCO)n1 (configuration not stated),n,n,n,n,4.1µM,n
O=C(CN1CCCC1)N/N=C/c1c(O)ccc2ccccc12,n,n,7.94µM,x,u,x
Cc1ccc(-n2nnnc2Sc2ccc(S(=O)(=O)NCCN(C)C)cc2[N+](=O)[O-])cc1,u,n,10µM,11µM,u,u
O=C1CC(N(CCc2ccccc2)C(=S)Nc2cc(Cl)ccc2Cl)C(=O)N1c1c(Cl)cccc1Cl (configuration not stated),u,u,u,u,10µM,u
CCOC(=O)c1cc(=O)nc(N)s1,x,x,x,n,x,n
O=C(Nc1cccc(-c2csc(Nc3cccc(C(F)(F)F)c3)n2)c1)c1ccccc1,11.7µM,n,u,u,u,u
COc1ccc(C(=O)CC(=O)c2ccc(OC)cc2)cc1,n,n,n,n,n,n
CC(=O)c1cc(C(=O)c2ccccc2)sc1Nc1ccccc1,n,n,12.6µM,u,n,n
CC(C)CC(=O)/C=C/n1c(=S)oc2ccccc21,u,n,14µM,n,u,n
O=C1c2ccccc2CCC12N=NCC2c1ccc(Cl)cc1 (configuration not stated),10µM,n,n,x,u,x
COc1cccc(-c2nc(-c3ccc(NC(=O)Cc4ccccc4OC)cc3)no2)c1,u,n,6.31µM,n,n,n
CCOC(=O)CCC(=O)N1CCOCCOCCOCC1,x,n,n,n,n,n
CCN1C(=O)N(C)C(N(O)C(=O)NC)C1(C)C (configuration not stated),n,n,n,n,n,x
CNC(=O)Cn1nc(-c2ccc(C)c(S(=O)(=O)N(C)C)c2)c2ccccc2c1=O,n,n,n,x,9.3µM,x
CC1(C)Cc2cccc(OCC(=O)N3CCN(c4ccc(F)cc4)CC3)c2O1,12µM,x,n,n,u,n
COc1ccc(C(CNC(=O)c2cc3ccccc3o2)N2CCCC2)cc1 (configuration not stated),u,x,n,x,n,x
CC(=O)N1CCC(N(CCN2CCOCC2)C(=S)Nc2ccc(C)c(C)c2)CC1,n,x,n,n,n,n
CCOc1ccc(C(O)C(CN2CCOCC2)c2ccccc2)cc1 (configuration not stated),u,u,n,n,10µM,x
COc1ccccc1/C=C/C=C1\Oc2c(ccc(O)c2CN(C)C)C1=O,2.6µM,n,n,n,u,n
Cc1ccc(CCN2CC(C(=O)NCCCN3CCCCC3)CC2=O)cc1 (configuration not stated),n,n,n,x,7.4µM,x
CS/C(=N\S(=O)(=O)c1cccs1)NC(=O)CSc1nc2ccccc2s1,x,n,n,n,6.6µM,n
Nc1nonc1/C(=N/O)N1CCN(CCO)CC1,n,n,n,n,n,n
CSc1ncc(C(=O)Nc2ccc(Br)cn2)c(C)n1,u,n,n,x,1.85µM,x
Cc1ccc(NC(=O)COc2ccccc2)c(NC(=O)c2ccco2)c1,n,n,n,x,n,x
SMILES,Pf growth 48h,NS1 function inh,HCV inh,VACV Venus inh,Pf growth 96h,VACV mCherry inh
CCOC(=O)[C@]12CCC=C1N(Cc1ccc3c(c1)OCO3)C(=O)[C@H](CC(=O)NCC13CC4CC(CC(C4)C1)C3)C2,x,x,x,n,x,n
c1coc(CNc2c3c(nc4ccccc24)CCC3)c1,u,n,u,x,n,x
CCSc1ncnc2sc3c(c12)CCC3,x,n,25.1µM,x,n,x
CCCCn1nnnc1C(c1ccccc1)N1CCN(c2cccc(C(F)(F)F)n2)CC1 (configuration not stated),x,x,x,n,x,n
O=C1c2ccccc2C(=O)c2c1cccc2N(CCO)CCO,n,n,n,n,n,n
N=c1n(Cc2ccccc2)c2ccccc2n1CC(O)c1ccccc1 (configuration not stated),2.1µM,u,u,x,2.3µM,x
Cn1cc(SCC(=O)N2CCOCC2)c2ccccc21,n,n,n,n,n,n
CCC[C@@H](CN[C@@H](CNC)C(C)C)NCCCCc1ccccc1,u,n,u,u,11.7µM,n
Cc1cccc(NC(=O)Cn2c(=O)n(CCC(=O)NC3CCCC3)c(=O)c3ccccc32)c1,n,n,n,n,2.08µM,n
COc1ccc(Nc2ncnc3sc(-c4ccccc4)cc23)cc1,u,n,10µM,x,n,x
COc1ccc(C(CNC(=O)c2cc3ccccc3o2)N2CCCCC2)cc1 (configuration not stated),n,n,16µM,n,n,n
C[C@H](CO)N1C[C@H](C)[C@@H](CN(C)Cc2ccncc2)Oc2ncc(Br)cc2C1=O,x,x,x,n,x,n
COc1ccc2[nH]c3c(c2c1)CCNC3C1CC=C(C)CC1 (configuration not stated),u,n,u,x,n,x
COc1cc(-c2nc3n(n2)C(c2ccc(F)cc2)C2=C(CCCC2=O)N3)cc(OC)c1OC (configuration not stated),5.2µM,n,u,x,n,x
CCCCN1C(=O)NC(c2cccc([N+](=O)[O-])c2)C(C(=O)OCC)=C1C (configuration not stated),x,x,n,n,x,n
O=C1OCc2cc(NC(=O)C3CCCCC3)ccc21,n,n,u,x,n,x
Cc1cc(C)cc(N(CC(=O)NCc2ccc3c(c2)OCO3)C(=O)CCC(=O)Nc2ccccn2)c1,1.31µM,n,n,n,u,x
COc1cc2c(cc1OC)C(c1ccc(-c3ccc(Cl)cc3Cl)o1)=NCC2,u,n,11µM,n,u,u
COc1ccc(-c2cc(N3CCCC3)n3ncnc3n2)cc1,n,n,12.6µM,n,n,u
CCN(CC)c1ccc(S(=O)(=O)N2CCOCC2)cc1NC(=O)CNCc1ccccc1,u,n,n,x,u,x
CN(C)c1ccc(-c2nc(-c3ccco3)no2)cc1[N+](=O)[O-],x,x,x,n,x,n
C#C[C@]1(OC(C)=O)CC[C@H]2[C@@H]3CCC4=C/C(=N/O)CC[C@@H]4[C@H]3CC[C@@]21CC,n,x,x,x,0.95µM,x
CC1CCc2c(sc(NC(=O)C3c4ccccc4Oc4ccccc43)c2C(N)=O)C1 (configuration not stated),u,n,n,n,6.57µM,n
CC1=NN(c2ccccc2)C(=O)/C1=C\C=C\c1ccccc1,u,n,u,n,11.7µM,n
Cc1cc(NCCCN)nc(-c2ccccc2O)n1,n,n,10µM,n,x,x
COCC1CCN(C(=O)c2cc(COc3cccc4cnccc34)on2)CC1,n,n,7.1µM,n,n,n
Cc1ccc2sc(-c3ccc(NC(=O)CCN4C(=O)c5ccccc5C4=O)cc3)nc2c1,n,n,n,x,9.3µM,x
CCO[C@H]1c2c(ccc3ccc(=O)oc23)OC(C)(C)[C@@H]1O,n,x,2.82µM,n,n,n

# Assay outcomes (PubChem BioAssay)
